This is a sample that favours compounds with a hit; in the whole collection about 19% have one here.
HT1080NT lethal = qHTS for induction of synthetic lethality in tumor cells producing 2HG: qHTS for the HT-1080-NT fibrosarcoma cell line. HT-1080-NT fibrosarcoma viability, CellTiter-Glo ATP luminescence, 48 h. Potency, µM (highest dose often 46.1 µM), hits mostly cytotoxic. 1.6% of 360,000 active;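 further: NT is the 2HG producing partner of a matched IDH1 knockdown line; nearly all actives have a fitted effect of over 55% in size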
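HT-1080-NT fibrosarcoma cells (2HG-overproducing), 750 cells/well in RPMI with 5% FBS, dosed after 2 h and incubated 48 h at 37C. CellTiter-Glo luminescence normalized to DMSO and no-cell wells; concentration-response curves fitted and classed.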
IL-1B inflam inh = qHTS for Inhibitors of Inflammasome Signaling: IL-1-beta AlphaLISA Primary Screen. THP-1 LPS/ATP IL-1B secretion, AlphaLISA, 16 h; stronger effect = lower value. activity change, % at 57.5 µM. 4.7% of 360,000 active; in the data active means activity change below about -50%; inconclusive means mostly about -30% to -49%
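Secreted IL-1B measured by AlphaLISA bead assay after 16 h compound exposure of THP-1 cells; compounds (final up to 57.5 uM) added 1 h before LPS (250 ng/mL) and ATP (1.25 mM) stimulation; lower signal means less secretion.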
HT1080 IDH1KD tx = qHTS for induction of synthetic lethality in tumor cells producing 2HG: qHTS for the HT-1080-IDH1KD cell line; HT-1080 IDH1 knockdown viability, ATP luminescence, 48 h; 2% of 360,000 active; Potency, µM (highest dose often 46.1 µM), most hits filed as cytotoxic; AID 686971, 2013
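% activity derives from luminescence (CellTiter-Glo), normalised to DMSO and no-cell wells. HT-1080-IDH1KD cells, 750/well, had 48 h compound exposure at 37 °C.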
TDP1 cell CPT = qHTS for Inhibitors of human tyrosyl-DNA phosphodiesterase 1 (TDP1): qHTS in cells in presence of CPT; Potency, µM (doses to about 46.2 µM), hits mostly inhibitors; AID 686979, 2013; 12% of 420,000 active; chicken DT40 Tdp1-/-;hTDP1 cells + 20 nM CPT, ATP luminescence, 48 h; further: nearly all actives have a fitted effect of over 55% in size
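Cell growth measured by CellTiter-Glo luminescence after a minimum 48 h, 37 C compound exposure with 20 nM CPT in Tdp1-knockout DT40 cells stably expressing hTDP1, seeded 400/well; qHTS titration format.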
DT40 TDP1 no CPT = qHTS for Inhibitors of human tyrosyl-DNA phosphodiesterase 1 (TDP1): qHTS in cells in absence of CPT; Potency, µM (doses to about 46.2 µM), usual class: inhibitors; DT40 Tdp1-/- hTDP1 cells, no CPT, ATP luminescence, 48 h; 15% of 420,000 active; further: nearly all actives have a fitted effect of over 55% in size
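Cells were dispensed at 400 per well, compounds added by pin tool, plates incubated ≥48 hr at 37 °C, then CellTiter-Glo added for 30 min at room temperature before luminescence reading. Line: DT40 Tdp1-/- complemented with hTDP1; camptothecin omitted.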
Each line names hits and unclear results; the compound was inactive in the other large screens; ! = not confirmed by another sample. Unless noted, the call rests on the fitted dose curve; in most records, active means well fitted curve in the direction sought with a large enough effect; inconclusive means small, poorly fitted or top-dose-only effect, or another doubt; inactive means no such curve, though single readings can be large; an effect the other way counts as inactive or inconclusive.

O=C(CN1CCN(Cc2ccc3c(c2)OCO3)CC1)Nc1ccc(N2CCOCC2)cc1	none
COCCn1c(=NC(=O)c2ccc3c(c2)OCCO3)sc2cc(S(N)(=O)=O)ccc21	DT40 TDP1 no CPT inconclusive
CCCCCn1c(CCNC(=O)CCC)nc2ccccc21	TDP1 cell CPT inconclusive, DT40 TDP1 no CPT 16µM
CCc1ccc(CNC(=O)C2CCN(S(=O)(=O)N3CCC(C)CC3)CC2)cc1	TDP1 cell CPT inconclusive, DT40 TDP1 no CPT 26µM
CCOC(=O)c1ccc(NC(=S)N2CCSC2c2c(F)cc(F)cc2F)cc1 (centres undefined)	TDP1 cell CPT 23.1µM, DT40 TDP1 no CPT 25.9µM
Cc1c(CCOC(=O)c2ccc(Cl)cc2Cl)sc[n+]1CC(=O)c1ccc(Br)cc1	IL-1B inflam inh inconclusive, TDP1 cell CPT inconclusive, DT40 TDP1 no CPT 18µM
COCCN1C(=O)c2oc3cc(C)c(C)cc3c(=O)c2C1c1cccc(O)c1 (centres undefined)	none
CCOc1ccc(C(=O)Nc2ccc3c(c2)OCCO3)cc1OC	HT1080NT lethal inconclusive, HT1080 IDH1KD tx inconclusive, TDP1 cell CPT inconclusive
CCN=c1scc(-c2ccccc2)n1/N=C/c1ccccn1	HT1080NT lethal inconclusive, IL-1B inflam inh -58, HT1080 IDH1KD tx inconclusive, TDP1 cell CPT 4.1µM, DT40 TDP1 no CPT 3.7µM
CC(C)(C)c1cc(C(=O)NNc2ccc(OC(F)(F)F)cc2)n(Cc2ccccc2)n1	HT1080NT lethal inconclusive, HT1080 IDH1KD tx 7.3µM, DT40 TDP1 no CPT inconclusive (no result: IL-1B inflam inh)
CN(CCCCOc1ccc(F)cc1)Cc1ccccc1	none
CCOC(=O)c1ccccc1NC(=O)C(=O)Nc1ccc2nc3n(c(=O)c2c1)CCCCC3	none (no result: HT1080NT lethal, IL-1B inflam inh, HT1080 IDH1KD tx)
Cc1ccc(-c2n[nH]c(=O)c3ccccc23)cc1S(=O)(=O)NC(C)(C)C	TDP1 cell CPT inconclusive
CCOc1ccc(CCNCc2c(C(=O)O)c(C)n(Cc3ccccc3F)c2C)cc1	none (no result: HT1080NT lethal, IL-1B inflam inh, HT1080 IDH1KD tx)
CC(C)c1cc(=O)n2c(nc3ccccc32)[nH]1	TDP1 cell CPT inconclusive, DT40 TDP1 no CPT inconclusive
Clc1ccc(CSc2nnc(-c3ccccn3)n2Cc2cccs2)cc1Cl	HT1080NT lethal inconclusive, HT1080 IDH1KD tx inconclusive, TDP1 cell CPT inconclusive, DT40 TDP1 no CPT 18µM
COC(=O)c1sccc1NC(=O)CN(C)NS(=O)(=O)c1ccc(Cl)cc1	HT1080NT lethal inconclusive, TDP1 cell CPT inconclusive, DT40 TDP1 no CPT 18µM
O=C(C1CCN(Cc2nc(Cc3cccc(F)c3)no2)CC1)N1CCOCC1	none
CCOC(=O)c1[nH]c2ccccc2c1NC(=O)c1ccc(S(=O)(=O)N2CCCCC2)cc1	TDP1 cell CPT inconclusive, DT40 TDP1 no CPT 23µM
COc1ccc(C(=O)N2CCC2(C)C(=O)NC(C)C)cc1OC (centres undefined)	none
O=C(NCc1ccco1)C(c1ccncc1)N(C(=O)Cc1cccs1)c1ccccc1 (centres undefined)	none
NC(Cc1ccccc1)c1csc(Nc2ccc(C(=O)NCCCO)cn2)n1 (centres undefined)	TDP1 cell CPT inconclusive, DT40 TDP1 no CPT inconclusive
CCCn1c(=O)c(Br)cn(-c2ccccc2C)c1=O	IL-1B inflam inh inconclusive
CC(=O)c1c(C)[nH]c(C(=O)OCC(=O)NCCCc2ccccc2)c1C	TDP1 cell CPT inconclusive, DT40 TDP1 no CPT inconclusive
COc1ccc(C(C(=O)NC2CCCC2)N(C(=O)c2snc(-c3ccc(F)cc3)c2N)c2ccccc2)cc1 (centres undefined)	TDP1 cell CPT 14.6µM, DT40 TDP1 no CPT 20.6µM
Cc1ccccc1-c1noc(-c2ccc(NCc3cccnc3)c([N+](=O)[O-])c2)n1	TDP1 cell CPT 4.11µM, DT40 TDP1 no CPT 2.31µM (no result: HT1080NT lethal, IL-1B inflam inh, HT1080 IDH1KD tx)
CCC(Sc1nc(-c2ccc(F)cc2)nc2c1Cc1c(CO)cnc(C)c1O2)C(=O)Nc1ccc(F)cc1 (centres undefined)	none (no result: HT1080NT lethal, IL-1B inflam inh, HT1080 IDH1KD tx)
O=C(Nc1ccsc1C(=O)NC1CCCCC1)c1ccccc1	TDP1 cell CPT inconclusive, DT40 TDP1 no CPT 20.6µM
CCOc1ccccc1NC(=O)c1cc2ccc3cccnc3c2[nH]1	none (no result: HT1080NT lethal, IL-1B inflam inh, HT1080 IDH1KD tx)
CN1CCN(c2ccc(CNC(=O)C3Cc4c(-c5ccccc5)ccnc4O3)cc2)CC1 (centres undefined)	HT1080 IDH1KD tx inconclusive, TDP1 cell CPT inconclusive, DT40 TDP1 no CPT inconclusive
Cc1ccc2c(CN(C)Cc3ccc(Cl)cc3Cl)cc(=O)oc2c1	IL-1B inflam inh inconclusive, DT40 TDP1 no CPT inconclusive
